Experimental findings from PubChem BioAssay (NCI) are described below.

This is part of a sample that, as a whole, favours compounds with a hit. Of some 83,000 tested, about 20% had one in any assay.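 Cell lines were cultured in 96-well plates, exposed to a single compound concentration, and assessed for percent growth 48 hours later.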 A number with no mark means an inactive call. Calls of active or inactive are those of the source. The calls were made as follows: active = growth percent below 10; inactive = the rest.

This assay deals with A549/ATCC NSCLC. Put plainly: NCI-60 one-dose screen, 48 h (100 = growth as untreated, 0 = no growth, -100 = all killed). The following applies: 10 µM unless noted.
On to `COc1ccc2ncccc2c1Cc1c(OC)ccc2ncccc12`, for which the growth was 64.5%.
The same measure for `COc1cc(C2CC(C3C(=O)N(C)C(=O)N(C)C3=O)=NN2c2cc(Cl)cc(Cl)c2)cc(OC)c1OC` (stereo not given): 78.2%; for `Cc1sc2nc(NCc3ccccc3)[nH]c(=O)c2c1C`: 33.6%; for `Cc1cc2c(cc1C)[n+](Cc1ccc3ccccc3n1)cn2Cc1ccc2ccccc2n1`: 30.4%.
The same measure for `COc1cc(/C=C2\CN(S(=O)(=O)c3ccc(C)cc3)C/C(=C\c3cc(CN4CCOCC4)c(O)c(OC)c3)C2=O)cc(CN2CCOCC2)c1O`: 19.4%.
In the case of `O=C1NCCc2c1noc2-c1ccccc1` it was 79.7%; in that of `C[C@]12CCC(=O)C=C1CC[C@H]1[C@@H]3C[C@@H](O)[C@](O)(C(=O)CO)[C@@]3(C)C[C@H](O)[C@@]12F`, 63.1%; in that of `C/C(=C\CCc1ccsc1)CC/C=C(\C)CCCN1CCSCC1`, 67.5%.
For `COC(=O)Nc1ccc2ccc3c(NC(=O)OC)ccc4ccc1c2c43` (tested in a mixture with another compound), the growth was 41.2%.
The same measure for `O=C(Nc1nc2c(C(F)(F)F)cccc2s1)c1cc(Cl)ccc1O`: 3.66% (active).
As for `COc1cc(C2=NN(C=O)C(c3cccc(Nc4ccnc5cc(Cl)ccc45)c3)C2)cc(OC)c1OC` (stereo not given), the growth is 61.8%.
The same measure for `COc1cccc(-c2nc(-c3ccc(N)cc3)co2)c1`: 84.9%.
The same measure for `C[C@@H]1[C@H]2[C@H](C=C3[C@@H]4CC[C@H]5Cc6nc7c(nc6C[C@]5(C)[C@H]4C[C@@H](O)[C@@]32C)C[C@@H]2CC[C@H]3C4=C[C@@H]5O[C@@]6(CC[C@](C)(CO)O6)[C@@H](C)[C@@]5(O)[C@@]4(C)[C@H](O)C[C@@H]3[C@@]2(C)C7)O[C@]12CCC(C)(C)O2`: 12.8%; for `O=C(CNC(=O)c1cccc2ccccc12)Nc1ccccc1Oc1cccc(O)c1`: 21.8% [5 µM].
In the case of `CCN(CC)CCNCC(=O)Oc1ccc(/C=C/C(=O)CC(=O)/C=C/c2ccc(OC(=O)CNCCN(CC)CC)c(OC)c2)cc1OC` it was 38.2%.
For `COc1ccc(-c2cc(-c3nnc(SCC(=O)Nc4ccc(C(C)=O)cc4)n3-c3ccccc3)c3ccccc3n2)cc1OC`, the growth is 94.9%.
In the case of `COc1ccc2c(c1)[n+](=O)c(C(=O)/C=C/c1cc(OC)c(OC)c(OC)c1)c(C)n2[O-]` it was 74.1%; in that of `COc1ccc(-c2nc3sc4c(c3c(=O)[nH]2)CCCCCC4)cc1`, 50.3%; in that of `CC(=O)Nc1c(Cl)cc2c(c1Cl)Cc1cc([N+](=O)[O-])ccc1-2`, 74.5%.
In the case of `CCN(CC)CCCCCCCNc1c2ccc(Cl)cc2nc2ccc(OC)cc12` it was -37.9% (active); in that of `COc1cc(/C=C/c2cc(/C=C/c3ccc(O)c(OC)c3)n(C(=O)c3ccc(Cl)cc3)n2)ccc1O`, 12.4%; in that of `Cc1n(Cc2ccc3ccccc3c2)c2ccccc2[n+]1Cc1ccc2ccccc2c1`, 8.96% (active).
In the case of `CCn1cnc(C[C@H](NC(=O)[C@H](CCCCNC(=O)Nc2cc(C(F)(F)F)cc(C(F)(F)F)c2)NC(=O)Nc2cc(C(F)(F)F)cc(C(F)(F)F)c2)C(=O)OC)c1`, the growth is -75.3% [100 µM] (active).
In the case of `O=C(Nc1cccc(-n2cc(-c3ccncc3)c(-c3cc(O)cc(Cl)c3)n2)c1)Nc1ccc(Cl)c(Cl)c1` it was 3.96% (active).
In the case of `Oc1ccc(/C=N/Nc2nc3ccccc3s2)c(O)c1`, the growth was 18%.
`Cc1csc(C#Cc2cncc(O)c2)n1`: the growth is 108%.
The same measure for `COc1cc(/C=C/C(=O)CC(=O)/C=C/c2ccc(OC(=O)CCNC34CC5CC(CC(C5)C3)C4)c(OC)c2)ccc1OC(=O)CCNC12CC3CC(CC(C3)C1)C2`: 63.1%; for `N/C(=N\C(N)=N\c1nc2ccccc2s1)c1ccnc(Cl)c1`: 47.4%; for `COc1ccc(NS(=O)(=O)N2CCCCC2)cc1`: 108%.
In the case of `C=C1CCC2C(C)(COC(=O)CC)C(OC(=O)CC)CCC2(C)C1C/C=C1/C(=O)OCC1OC(=O)CC` (stereo not given) it was 46.1%.
In the case of `Cc1[nH]ccc2cc3nc4ccccc4c3cc12` it was 14.6%; in that of `CC(C)=CCCC(C)c1ccc(C)c2c1OCN(CC1CCNCC1)C2` (stereo not given), 54.1%; in that of `COc1ccc2c(c1)sc1nc(-c3ccc(N(C)C)cc3)cn12`, 96.6%.
As to `COc1cc(/C=C/C(=O)C(C(=O)/C=C/c2ccc(OC(=O)CCNc3nnc(C)s3)c(OC)c2)C(=O)CCNc2nnc(C)s2)ccc1OC(=O)CCNc1nnc(C)s1`, the growth was 34.3%.
Consider `O=C(O)c1ccc2cccnc2c1O`, for which the growth was 10.4%.
The same measure for `CC[C@@H](c1ccc(O)c(O)c1)[C@@H](CC)c1ccc(O)c(O)c1`: 107%.
In the case of `Cc1ccc(NC(=O)c2sc3nc4c(cc3c2N)C(=O)CCC4)cc1` it was 37%; in that of `CCOC(=O)/C=C1/SC(=Nc2ccc(C#N)cc2)N(Cc2ccco2)C1=O`, 67.2%; in that of `COP(=O)(OC)C(c1ccc(O)cc1)(c1ccc(O)cc1)c1ccc(O)cc1`, 99.9%.
As to `COc1ccccc1-n1c(-c2ccc(O)cc2C)cn2c3c(=O)[nH]c(=O)n(C)c3nc12`, the growth was 86.6%.
